Only some compounds are listed: those with a hit (about 4% of all), similar ones and a draw of the others.
Shn3 inh set2 – reduces Shn3 3'UTR luciferase signal in osteoblasts | Clone20 osteoblast Shn3 3'UTR firefly luciferase, 24 h | inhibition, % at 12.5 µM | 0.52% of 360,000 active | AID 588674;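 active = mean inhibition of at least 75% with every replicate also reaching 75%; inconclusive = mean inhibition at least 75% but some replicate below; inactive = mean inhibition below 75%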;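 note: 0% = median of neutral control wells and 100% = pilot-screen positive control compound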
Gli-Sufu block – antagonists of Gli-Sufu signaling; Sufu-KO-LIGHT fibroblasts, Gli luciferase reporter luminescence; inhibition, % at 5 µM; 0.74% of 340,000 active;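 active = inhibition above about 55%, limit read from the data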;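 note: 0% = DMSO-treated cells and 100% = wells with medium but no cells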
Mdm2-MdmX inh – inhibitors of human Mdm2/MdmX interaction | O15151+Q00987 | SaOS-2 split-luciferase Mdm2/MdmX complementation, luminescence | inhibition, % at 8 µM | 3% of 330,000 active | AID 485346;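 active = inhibition of at least 50% at 8 µM in the primary screen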
Target sequence (O15151 whole entry, looked up): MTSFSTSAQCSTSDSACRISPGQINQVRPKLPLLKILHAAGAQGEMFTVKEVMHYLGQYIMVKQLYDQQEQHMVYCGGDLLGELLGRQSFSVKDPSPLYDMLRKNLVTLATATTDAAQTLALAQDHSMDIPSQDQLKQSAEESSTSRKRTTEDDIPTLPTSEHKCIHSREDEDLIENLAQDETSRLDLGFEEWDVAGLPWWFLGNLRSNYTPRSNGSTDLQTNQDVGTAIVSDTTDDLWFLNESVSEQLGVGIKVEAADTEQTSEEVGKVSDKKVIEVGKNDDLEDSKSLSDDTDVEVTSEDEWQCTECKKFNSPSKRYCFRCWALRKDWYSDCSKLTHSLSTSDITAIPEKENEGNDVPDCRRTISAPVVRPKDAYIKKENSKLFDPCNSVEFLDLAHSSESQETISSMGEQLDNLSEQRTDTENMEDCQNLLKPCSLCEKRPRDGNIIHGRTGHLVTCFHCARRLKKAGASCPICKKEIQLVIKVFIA
Target sequence (Q00987 whole entry, looked up): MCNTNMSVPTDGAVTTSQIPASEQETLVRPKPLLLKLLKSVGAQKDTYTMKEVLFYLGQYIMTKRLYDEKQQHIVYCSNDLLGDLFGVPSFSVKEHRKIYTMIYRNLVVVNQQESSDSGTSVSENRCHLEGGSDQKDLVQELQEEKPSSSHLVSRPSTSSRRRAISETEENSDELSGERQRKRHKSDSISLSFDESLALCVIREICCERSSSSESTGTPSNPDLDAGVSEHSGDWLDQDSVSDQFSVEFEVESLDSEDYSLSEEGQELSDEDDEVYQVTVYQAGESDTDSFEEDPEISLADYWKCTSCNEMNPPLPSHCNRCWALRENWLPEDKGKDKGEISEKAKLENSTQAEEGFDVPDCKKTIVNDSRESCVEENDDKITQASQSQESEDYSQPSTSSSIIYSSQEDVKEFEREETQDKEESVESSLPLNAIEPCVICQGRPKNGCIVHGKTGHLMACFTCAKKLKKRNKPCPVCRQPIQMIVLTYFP
PAX8 inh HTS – inhibitors of PAX8 transcriptional activity in RMG-I cells | RMG-I TPO-luciferase reporter, SteadyGlo, 24 h | inhibition, % at 12.6 µM | 1.2% of 360,000 active | AID 652154;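 active = mean replicate inhibition at least 60% with every replicate also reaching 60%; inconclusive = only one of the two criteria is met; inactive = mean below 60% and not all replicates reaching 60%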;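 note: luciferase light reporting Pax8 driven TPO promoter activity; plate controls were median of neutral control wells for no effect and mitoxantrone controls for full effect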
CSC inhib – cancer stem cell inhibition; cancer stem cell-like cells viability, luminescence; inhibition, % at 7.5 µM; 1.1% of 300,000 active; AID 2717; in the data active = inhibition above about 75%; inconclusive = no clear call, values can overlap the other calls; tested in HMLE shEcad cells
Beta cell apopt – beta cell apoptosis inhibition; AID 435005; INS-1E cytokine-induced death, ATP luminescence, 48 h; percent of positive-control rescue, neutral wells zero; 0.8% of 300,000 active; protection from apoptosis, % (test concentration not listed);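 active = Every replicate reaches about 75%, or at least half do and their mean reaches it too, limit read from the data; inconclusive = At least half of replicates reach the limit but their mean does not; inactive = Under half of replicates reach the limit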;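 note: 0% = cytokine-treated negative control wells and 100% = positive control rescue; higher means more ATP so stronger rescue from cytokine killing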
Gli antag conf – confirmation of Gli-SUFU pathway antagonists | shares compounds with Gli-Sufu block | Sufu-KO-LIGHT cells, Gli luciferase reporter, luminescence | inhibition, % at 5 µM | 40% of 2,500 active | AID 602428;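 active = mean inhibition at 5 µM reaching about 45%, limit read from the data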;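 note: plate controls were DMSO-treated cells for no effect and wells lacking cells for full effect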
SufuKO cytotox – cytotoxicity counter-screen for Gli-SUFU antagonists | shares compounds with Gli-Sufu block | Sufu-KO-LIGHT cells cytotoxicity, ATP luminescence | cytotoxicity, % at 5 µM | 32% of 2,500 active | AID 651994;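 active = mean cytotoxicity at 5 µM above about 25%, limit read from the data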;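 note: cells exposed to compound overnight for roughly 16 to 18 hours; plate controls were DMSO wells with cells for no effect and medium without cells for full effect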
Wnt3a cs – inhibits Wnt3a reporter, counter-screen for Gli-SUFU antagonists; shares compounds with Gli-Sufu block; Wnt-LIGHT cells, Wnt3a-driven luciferase reporter, luminescence; inhibition, % at 6.25 µM; 20% of 2,500 active;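 active = mean inhibition above about 25%, limit read from the data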
Numbers without * were called inactive; ? = inconclusive; nt = no result given.

SMILES	Shn3 inh set2	Gli-Sufu block	Mdm2-MdmX inh	PAX8 inh HTS	CSC inhib	Beta cell apopt	Gli antag conf	SufuKO cytotox	Wnt3a cs
COc1ccccc1NC(=O)CN(c1ccc(C)cc1)S(=O)(=O)c1c(C)n[nH]c1C	10.4	55.7*	-4.7	10.2	24.9	7.1	19.7	5.0	-25.1
O=C(C1CC1)N1[C@@H](CO)[C@@H]2c3ccccc3N(S(=O)(=O)c3ccc(F)cc3)C[C@@H]21	nt	nt	nt	-5.9	nt	nt	nt	nt	nt
Cc1ccc2nc(SCC(=O)NCc3ccccc3)nc(=O)n2c1	-13.4	96.9*	1.1	-2.3	-0.4	2.2	21.1	33.2*	-17.4
OCC1CCCN(c2nc(CN3CCCCC3)nc3scc(-c4ccccc4)c23)C1 (stereo not drawn)	25.4	27.6	18.7	0.3	11.2	5.7	nt	nt	nt
CCCCN(C(C)=O)c1ccc2c(c1)C1CC2CCN1C(=O)OCc1ccccc1 (stereo not drawn)	89.6*	56.4*	nt	29.5	nt	nt	64.2*	31.3*	2.7
CNC[C@H]1Oc2ccc(NS(C)(=O)=O)cc2C(=O)N([C@H](C)CO)C[C@@H]1C	nt	nt	nt	-7.9	nt	nt	nt	nt	nt
Cc1cc(C(=O)N/N=C2/CC(C)CC(C)(C)C2)c(C)o1 (stereo not drawn)	-24.5	52.0	-20.2	14.1	-7.5	-1.5	22.4	21.9	-2.0
CCCOC(=O)C(=O)NNc1ccccc1	6.1	-1.5	26.5	1.1	?	-1.4	nt	nt	nt
Cc1cc(=O)oc2cc(OCC(O)CN3CCc4ccccc4C3)ccc12 (stereo not drawn)	2.0	95.1*	16.8	nt	5.8	6.3	11.4	13.8	-44.5
C[C@@H]1CN([C@H](C)CO)C(=O)c2cccc(NS(=O)(=O)c3ccc(Cl)cc3)c2O[C@@H]1CN(C)Cc1ccc2c(c1)OCO2	nt	nt	nt	12.0	nt	nt	nt	nt	nt
CCNc1ccc(C(=O)OC(C(=O)NC(N)=O)C(C)C)cc1[N+](=O)[O-] (stereo not drawn)	8.1	59.3*	-2.4	11.8	nt	-0.9	22.1	-8.2	-6.3
C[C@H](CO)N1C[C@H](C)[C@@H](CN(C)C(=O)CN2CCOCC2)Oc2ncc(C3=CCCC3)cc2C1=O	nt	nt	nt	-16.0	nt	nt	nt	nt	nt
COC1C(CO)OC(n2c3c(Cl)cccc3c3c4c(c5c6cccc(Cl)c6[nH]c5c32)C(=O)NC4=O)C(O)C1O (stereo not drawn)	-0.2	61.7*	nt	113.1*	nt	nt	37.1	25.7*	29.7*
CCC(=O)N1CC(=O)N2[C@@H](CO)[C@@H](c3ccc(C#CC4CCCCC4)cc3)[C@@H]2C1	nt	nt	nt	16.0	nt	nt	nt	nt	nt
C[C@@H]1CCCCO[C@@H](CN(C)Cc2ccc(C(F)(F)F)cc2)[C@@H](C)CN([C@H](C)CO)C(=O)c2cc(NC(=O)Nc3ccc(F)cc3)ccc2O1	nt	nt	nt	18.9	nt	nt	nt	nt	nt
CC(C)(O)C#Cc1cccc(-c2nc(C(=O)O)cc3c2[C@H](CCO)N(S(=O)C(C)(C)C)C3)c1 (stereo partly drawn)	nt	nt	nt	4.7	nt	nt	nt	nt	nt
C[C@H](CO)N1C[C@H](C)[C@@H](CN(C)S(=O)(=O)c2ccc(F)cc2)Oc2ccc(NC(=O)CCCN(C)C)cc2C1=O	nt	nt	nt	-14.8	nt	nt	nt	nt	nt
COc1cc(C(=O)N/N=C(\c2ccccc2)c2ccccn2)cc(OC)c1OC	88.6*	92.5*	46.5	72.1*	36.4	86.0*	84.3*	37.7*	57.3*
Cc1ccccc1OCc1nc2ccccc2c(=O)n1/N=C/c1ccco1	-28.6	93.4*	3.4	nt	-0.9	-0.2	11.7	25.8*	-45.1
CCN(CC)C1=CC(=[N+]2CCCC2)CC(C)(C)C1	77.4	79.4*	18.1	6.9	13.1	46.1	81.7*	31.6*	47.8*
Cc1ccc(S(=O)(=O)c2nc(S(C)(=O)=O)sc2N2CCC(O)CC2)cc1	-6.4	-4.3	19.7	15.8	-22.1	-4.7	nt	nt	nt
COc1ccc(/C=N/Nc2nc(N3CCCCC3)nc(N3CCCCC3)n2)cc1[N+](=O)[O-]	5.7	nt	4.9	1.0	12.8	nt	nt	nt	nt
Cc1cccc[n+]1CC(=O)/C=C1\N(C)c2ccccc2C1(C)C	67.9	62.6*	-0.9	39.5	31.2	14.5	61.4*	23.8	30.9*
Cc1ccc(C)c(-c2csc(NC(=O)C3=COCCO3)n2)c1	61.4	62.8*	2.0	-22.0	nt	76.7*	62.9*	13.4	-24.7
CCN(CC)CCn1c(NCc2ccc(OC)cc2)nc2ccccc21	74.1	55.8*	8.2	nt	-9.7	5.6	26.3	6.3	-18.4
SMILES	Shn3 inh set2	Gli-Sufu block	Mdm2-MdmX inh	PAX8 inh HTS	CSC inhib	Beta cell apopt	Gli antag conf	SufuKO cytotox	Wnt3a cs
Cc1cccc(C)c1NC(=O)C1CCCN1S(=O)(=O)c1ccc(-c2ccc(=O)[nH]n2)s1 (stereo not drawn)	-6.6	51.0	5.9	-7.6	2.3	-1.4	13.3	5.2	34.9*
CC(C)OCCCNC(=O)c1ccc(CS(=O)(=O)c2cccc(C(F)(F)F)c2)o1	-53.3	53.6	-5.8	4.1	12.3	-3.3	19.2	19.0	-3.6
O=C(CN1C(=O)c2ccccc2S1(=O)=O)c1ccccc1F	47.6	59.6*	21.0	32.9	17.9	nt	78.1*	20.1	89.4*
CN(C)C(=O)c1cccc(-c2ccccc2[C@@H]2[C@H](C#N)N(C(=O)C3CC3)[C@H]2CO)c1	nt	nt	nt	-22.0	nt	nt	nt	nt	nt
Cc1ccc(C2CC(C(F)(F)F)n3nc(C(=O)NCc4c(C)nn(C)c4C)c(Cl)c3N2)cc1 (stereo not drawn)	72.4	53.7	24.5	nt	-5.2	27.6	53.5*	31.8*	11.1
CCCCOC(=O)c1[nH]c2c(c1C)C(=O)CC(c1cc(OC)c(OC)c(OC)c1)C2 (stereo not drawn)	81.7*	52.0	26.1	44.5	25.2	74.9*	60.4*	24.4	12.1
COc1ccc(-c2cnc3c(c2)C(=O)N([C@H](C)CO)C[C@@H](C)[C@@H](CN(C)C(=O)C2CCCCC2)O3)cc1	nt	nt	nt	-13.7	nt	nt	nt	nt	nt
C[C@H](CO)N1C[C@H](C)[C@H](CN(C)C(=O)c2cc(-c3ccccc3)on2)OCc2cn(nn2)CCCC1=O	nt	nt	nt	3.8	nt	nt	nt	nt	nt
Cc1oc(/N=C/c2ccc(Cl)cc2)c(C#N)c1C	-0.2	71.3*	-11.1	nt	nt	-1.1	5.0	6.1	-13.6
CCCN(C)C[C@@H]1Oc2ncc(C#Cc3ccccc3OC)cc2C(=O)N([C@H](C)CO)C[C@@H]1C	nt	nt	nt	17.8	nt	nt	nt	nt	nt
COc1ccc(/C=C2\SC(=S)N(CCC(=O)NCCCn3ccnc3)C2=O)cc1	-9.9	10.3	16.0	-16.7	28.0	-13.5	nt	nt	nt
O=C(N[C@@H]1CC[C@H](CCn2cc(Cc3ccccc3)nn2)O[C@H]1CO)c1ccccn1	nt	nt	nt	-4.0	nt	nt	nt	nt	nt

Screening data deposited in PubChem by several laboratories.
